In PubChem BioAssay AID909 (National Center for Advancing Translational Sciences (NCATS), 2007):
Some of the results follow. Inconclusive results are not listed. A number with no mark means an inactive call. Activity calls are given as the source filed them. Calls follow the shape of the dose curve; as a rule, active = well fitted inhibition curve with a large enough effect in the main read-out, with a control signal flat; inconclusive = small, poorly fitted or top-dose-only effect, or a change in a side signal; inactive = no such curve, though single readings can be large or run the other way.

The compounds below were run against Caspase-7 (Homo sapiens) (UniProt P55210) (assay: Concentration-Response Counterscreen for Redox Active Inhibitors of Caspase-7: Catalase). Details: Caspase-7 Ac-DEVD-AFC fluorescence rate, catalase buffer; series mostly up to 57.5 µM; activity, negative = inhibition: at the top concentration.
Caspase-7 (Homo sapiens), sequence (P55210 24-198 limits assumed): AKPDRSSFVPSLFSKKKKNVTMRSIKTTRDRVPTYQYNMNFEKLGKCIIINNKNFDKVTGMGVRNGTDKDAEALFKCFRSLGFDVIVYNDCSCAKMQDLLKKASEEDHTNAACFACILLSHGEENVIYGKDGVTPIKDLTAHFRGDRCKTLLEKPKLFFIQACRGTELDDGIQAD
Caspase-7 (Homo sapiens), sequence (P55210 207-303 limits assumed): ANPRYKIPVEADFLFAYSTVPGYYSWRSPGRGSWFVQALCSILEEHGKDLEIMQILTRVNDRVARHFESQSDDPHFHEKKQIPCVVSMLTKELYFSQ
Text: NIH Molecular Libraries Screening Centers Network [MLSCN] NIH Chemical Genomics Center [NCGC] MLSCN Grant: 1 X01 MH078950-01 PI Name: Dr. James Wells, Dr. Enrique Perez-Paya, Dr.Janice Williams, Dr. Dennis Wolan, a person NCGC Assay Overview: The caspases (Cysteine Aspartyl Protease) comprise a related family of 14 dimeric proteases that are critical mediators of apoptosis (programmed cell death) and inflammation. The caspases represent an important class of drug targets for stroke, ischemia, cancer and inflammatory diseases. […] One goal of this project was to identify compounds that act as allosteric inhibitors via stabilizing the procaspase form of the enzyme. […] After initiation of the assay with substrate the plates were rapidly read using an automated robotic system (Kalypsys, Inc.) to maintain consistent timing. […]
NCGC Assay Protocol Summary: Caspase 7 was prepared in buffer (50 mM HEPES pH 7.5, 50 mM KCl, 200 mM NaCl, 50 units/well catalase (from bovine liver, Sigma cat#100), 0.1% CHAPS) at a concentration of 66.6 nM and 3 uL was dispensed to all wells using black solid Kalypsys 1536-well plates. […] The plates were then exposed using 405 nm excitation/520 nm emission filters for 4 sec and read at 20 sec intervals for 3 min. […]

SMILES | activity, negative = inhibition [%] | Potency
CCN1C(=O)/C(=C2/Sc3ccccc3N2CCCS(=O)(=O)O)SC1=S | -22.9 | –
N#CC1=C(N)Oc2cc(O)ccc2C1C1CCCCC1 (configuration not stated) | – | 31.6 µM (active)
